The text below walks through data of PubChem BioAssay.

Values without a mark were called inactive. How the calls were made is not given here.

In this test the target is Pantothenate synthetase (Mycobacterium tuberculosis (strain ATCC 25618 / H37Rv)) (UniProt P9WIL5). Nature of the test: Recombinant Mtb pantothenate synthetase (PanC) inhibitors, coupled enzyme, confirmatory (AID 375).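 Further: 0% = full reaction with vehicle and 100% = no enzyme background.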 The note with it: coupled enzyme assay; at 10 µM, stronger effect = higher value.
Chain of Pantothenate synthetase (Mycobacterium tuberculosis (strain ATCC 25618 / H37Rv)) (P9WIL5 whole entry, looked up): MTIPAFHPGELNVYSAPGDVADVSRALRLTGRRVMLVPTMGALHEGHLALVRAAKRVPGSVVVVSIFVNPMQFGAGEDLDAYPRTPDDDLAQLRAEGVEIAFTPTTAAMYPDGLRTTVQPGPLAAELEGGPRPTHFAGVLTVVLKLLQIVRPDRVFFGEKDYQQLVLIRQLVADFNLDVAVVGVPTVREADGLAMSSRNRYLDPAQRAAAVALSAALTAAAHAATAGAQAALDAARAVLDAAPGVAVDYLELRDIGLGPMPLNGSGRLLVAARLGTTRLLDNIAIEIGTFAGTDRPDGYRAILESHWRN
As for `O=C(OCc1nnc(-c2ccc(Cl)cc2)o1)c1ccc(=O)n(Cc2ccccc2)n1`, the inhibition was 0%.

Take `CC(C)CCNC(=O)Cn1c(NCCC(C)C)nc2c1c(=O)n(C)c(=O)n2C`: the inhibition was 0%.

Take `CC(=O)Nc1ccc(N2CCN(Cc3ccccc3F)CC2)cc1`: the inhibition is 0%.

As for `Cc1cc(C)n(C(C)n2nc(C)cc2C)n1`, the inhibition is 6%.

Regarding `Cn1c(=O)oc2cc(S(=O)(=O)N3CCCC(C(=O)NCC4COc5ccccc5O4)C3)ccc21` (stereo not given), the inhibition was 0%.

For the compound `O=c1cc(-c2ccc(Cl)cc2)[nH][nH]1`, the inhibition is 1%.

Turning to `COC(=O)CSc1nc2ncc(Cl)cc2[nH]1`, the inhibition was 1%.

With `COc1ccc(S(=O)(=O)N2CCCC2C(=O)Nc2ccc(C)cc2)cc1` (stereo not given), the inhibition is 0%.

`CCn1c(SCC(=O)c2ccc(C)cc2)nnc1-c1ccoc1C`: the inhibition is 2%.

For `Cc1ccc(OC(=O)NC2CCS(=O)(=O)C2)cc1C` (stereo not given), the inhibition was 0%.

Turning to `CNC(=O)CN(C#N)c1nc(N(C)C)nc(N(C)C)n1`, the inhibition is 0%.

`COc1ccc(N(CC(=O)Nc2cc(C)ccc2C)S(=O)(=O)c2c(C)nn(C)c2C)cc1`: the inhibition is 0%.

Turning to `COc1ccccc1-c1nnc(SCc2ccccn2)n1C`, the inhibition was 0%.

Take `COCC(=O)N(Cc1nc2ccccc2c(=O)[nH]1)Cc1cccs1`: the inhibition was 0%.

On to `CCOC(=O)C1CCN(Cc2c(O)ccc3ccccc23)CC1`, for which the inhibition is 1%.

`COc1cc2cc(C(c3nnnn3C3CCCC3)N3CCCCCC3)c(=O)[nH]c2cc1OC` (stereo not given): the inhibition is 5%.

For the compound `Cc1cc(C)n2cc(CSCc3ccco3)nc2n1`, the inhibition was 2%.

`Cc1noc(C)c1COc1cccc(C(=O)Nc2ccc(C#N)cc2)c1`: the inhibition is 0%.

As to `CCOC(=O)c1cc2sccc2n1CC(=O)Nc1ccc2c(c1)OCCO2`, the inhibition is 0%.

Take `Cc1ccc(NC(=O)CSc2nnc(-c3ccncc3)n2C)cc1C`: the inhibition is 0%.

In the case of `CCCn1c(NCc2ccc3c(c2)OCO3)nc2ccccc21`, the inhibition was 0%.

As for `Cc1cc(C(=O)COc2cccc3cccnc23)c(C)n1C`, the inhibition was 0%.

Regarding `O=C(CSc1nnc2scc(-c3ccccc3)n12)Nc1nsc(-c2ccccc2)n1`, the inhibition is 1%.

For `O=C1c2ccccc2S(=O)(=O)N1Cc1nnc(-c2ccccc2Br)o1`, the inhibition is 0%.

As to `CC(N)C12CC3CC(C1)CC(C(C)N)(C3)C2` (stereo not given), the inhibition is 0%.

For the compound `Cc1cc(=O)oc(C)c1C(=O)O`, the inhibition is 0%.

On to `c1ccc(CNc2c3c(nc4ncnn24)CCCC3)nc1`, for which the inhibition was 0%.

With `Cc1ccc2cc(CN(CC3CCCO3)S(=O)(=O)c3ccc4c(c3)OCCO4)c(=O)[nH]c2c1C` (stereo not given), the inhibition is 2%.

With `CCC1(CC)C(=O)N(C)C(=O)NC1=NCc1ccccc1`, the inhibition is 0%.

Take `CCOC(=O)c1cccc(NC(=O)c2ccco2)c1`: the inhibition was 0%.

As to `CC(=O)c1cccc(NC(=O)c2ccc(NS(C)(=O)=O)cc2)c1`, the inhibition is 1%.

As for `CN(Cc1ccccc1)c1nc2c(c(=O)[nH]c(=O)n2C)n1Cc1ccccc1Cl`, the inhibition was 3%.

Regarding `CCN1CCN(C(=O)C2CC(c3ccc(F)cc3)=NO2)CC1` (stereo not given), the inhibition was 0%.

Consider `CCCc1c(O)nc(SCC(=O)NCCc2ccc(OC)c(OC)c2)[nH]c1=O`, for which the inhibition was 0%.

`C=C(C)Cn1c(N2CC(C)CC(C)C2)nc2c1c(=O)[nH]c(=O)n2C` (stereo not given): the inhibition is 0%.

On to `COCCn1nnnc1C(C(C)C)N(Cc1cccnc1)Cc1ccccc1Cl` (stereo not given), for which the inhibition is 2%.

As to `NS(=O)(=O)c1ccc(CCNC(=O)CCC2COc3ccccc3O2)cc1` (stereo not given), the inhibition is 0%.

As to `CCC(=O)c1ccc(OC(=O)c2ccc(Br)o2)cc1`, the inhibition was 7%.

In the case of `CC(C)C(=O)Nc1ccc(-c2nc3cccnc3o2)cc1`, the inhibition is 2%.

With `CC1CCN(C(=O)CSc2nc3ccccc3[nH]2)CC1`, the inhibition was 0%.
